# Screening data: PubChem BioAssay, National Center for Advancing Translational Sciences (NCATS)
# Shown are actives, neighbours in structure and some others; about 6.1% of the full set was active somewhere.
# Gal4-VP16 FLuc: inhibits Gal4-VP16 luciferase reporter, ROR gamma counter-screen | Drosophila S2 Gal4-VP16 UAS-luciferase, luminescence, 20 h | Potency, µM (highest dose often 53.6 µM), inactives show at the highest dose activity, negative = inhibition, most hits filed as inhibitors | 310,000 tested, 3.5% active | AID 2546;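 also: Gal4-VP16 expression switched on by copper sulfate through the metallothionein promoter; % is scaled to controls: 0 for no effect and ±100 for the full control effect; nearly all actives have a fitted effect of over 50% in size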
# HepG2 viability: kills HepG2 cells in TGF-b inhibitor counter-screen; 410,000 tested, 0.76% active; HepG2 CAGA-GFP viability, ATP luminescence, 18 h; Potency, µM (highest dose often 46.1 µM), for inactives: at the top dose activity change, negative = cytotoxicity, usual class: cytotoxic
#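 HepG2 CAGA-GFP cells (1000/well, DMEM with 1% FBS) received compound, then TGF-beta at 500 pg/mL final, and were incubated 18 hours at 37 degrees C. Viability was read by CellTiter-Glo luminescence. Media-only wells were set as complete cell-killing and DMSO as no toxicity.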
# RORg inh: ROR gamma (mouse) transcription inhibition; P51450; Drosophila S2 Gal4-RORgamma UAS-luciferase reporter, 20 h; Potency, µM (doses to about 53.6 µM), for the others: top-dose activity change, negative = inhibition, hits mostly inhibitors; 310,000 tested, 5.4% active; AID 2551; also: % is scaled to controls: 0 for no effect and ±100 for the full control effect; nearly all actives have a fitted effect of over 60% in size
# Target sequence (P51450 whole entry, looked up, the tested form may be a part): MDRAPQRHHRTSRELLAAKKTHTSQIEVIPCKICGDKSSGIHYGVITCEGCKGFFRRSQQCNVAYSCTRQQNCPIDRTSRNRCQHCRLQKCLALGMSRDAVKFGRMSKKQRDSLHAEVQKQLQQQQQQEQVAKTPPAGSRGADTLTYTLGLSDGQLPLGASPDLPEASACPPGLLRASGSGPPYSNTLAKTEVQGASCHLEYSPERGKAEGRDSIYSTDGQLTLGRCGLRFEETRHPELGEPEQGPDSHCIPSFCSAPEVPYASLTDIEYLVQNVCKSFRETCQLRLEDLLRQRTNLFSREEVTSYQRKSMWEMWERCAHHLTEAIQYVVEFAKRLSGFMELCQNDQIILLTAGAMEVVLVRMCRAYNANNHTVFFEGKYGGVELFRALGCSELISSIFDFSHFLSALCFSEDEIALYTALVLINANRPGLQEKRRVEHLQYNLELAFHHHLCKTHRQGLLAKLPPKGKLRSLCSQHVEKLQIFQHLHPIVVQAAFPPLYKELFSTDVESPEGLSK
#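 Stably transfected Drosophila Schneider cells are the test system, with ROR gamma fused to Gal4 and luciferase under UAS control; luminescence is read after 20 hr of 700 uM copper sulfate induction at ambient temperature.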
# TGFb SMAD3 inh: inhibitors of TGF-b signaling; Potency, µM (highest dose often 46.1 µM), inactives show top-dose activity, negative = inhibition, most hits filed as inhibitors; HepG2 CAGA-GFP TGF-b/SMAD3 reporter, GFP fluorescence, 18 h; TGF-beta stimulated, 500 pg/mL final; 410,000 tested, 1.2% active; AID 588855; also: % is scaled to controls: 0 for no effect and ±100 for the full control effect; nearly all actives have a fitted effect of over 65% in size
#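 HEPG2 CAGA-GFP reporter cells (1000/well, DMEM with 1% FBS) received compounds, then recombinant TGF-beta at 500 pg/mL final for 18 hours at 37 degrees C. Per-cell GFP summed per well was normalised to unstimulated and stimulated DMSO controls before curve fitting.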
# S2 tox: cell viability loss in ATXN counter-screen. S2 cells (HEK-293 line with an ATXN2-luciferase reporter) viability, CellTiter-Fluor protease fluorescence, 24 h. Potency, µM (top dose mostly 56.7 µM), hits mostly cytotoxic. 400,000 tested, 0.49% active. AID 651635; also: nearly all actives have a fitted effect of over 40% in size
# ATXN2 expr inh: ATXN2 expression inhibition; HEK-293 ATXN2-luciferase reporter, luminescence, 24 h; Potency, µM (top dose mostly 57 µM), without a hit: top-dose activity change, negative = inhibition, hits mostly inhibitors; 360,000 tested, 0.72% active; also: % is scaled to controls: 0 for no effect and ±100 for the full control effect; nearly all actives have a fitted effect of over 55% in size
#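 qHTS (up to 57 uM final) was run with 24 h compound exposure of reporter cells at 37 °C. Each well was multiplexed: SteadyGlo luminescence measured ATXN2-luciferase expression after a fluorogenic Gly-Phe-AFC viability readout (25 uM final).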
# Active calls of the source: *; i = inactive; ? = inconclusive; nt = no result shown; ! = not active in a repeat. Calls follow the shape of the dose curve; as a rule, active = well fitted curve in the direction sought with a large enough effect; inconclusive = small, poorly fitted or top-dose-only effect, or another doubt; inactive = no such curve, though single readings can be large; an effect the other way counts as inactive or inconclusive. Potency is read from the fitted curve at half-maximal effect.
SMILES,Gal4-VP16 FLuc,HepG2 viability,RORg inh,TGFb SMAD3 inh,S2 tox,ATXN2 expr inh
COc1ccc2c(c1)OC(C)CN(CCNC(=O)c1cccc(N3CCNC3=O)c1)C2 (centres undefined),nt,nt,nt,nt,i,nt
Nc1nc(N)c(-c2cccc(C(F)(F)F)c2)c(Cc2cccc(C(F)(F)F)c2)n1,nt,8.9µM*,nt,?,i,?
Cc1nn(-c2ccccc2)c2sc(C(=O)NNC(=O)COc3ccccc3)cc12,10µM*,-31%,7.1µM*,-1%,i,-3%
Cc1ccc(Cl)cc1NC(=O)C1CCN(C(=O)c2cnn(-c3ccccc3)c2-n2cccc2)CC1,nt,-35%,nt,?,i,-19%
Cc1sc2c(c1C)c(=O)n(-c1cccc(C(F)(F)F)c1)c(=O)n2Cc1ccccc1C#N,nt,-3%,nt,2%,i,0%
Cc1cccc(NC(=S)NC(=O)CCc2ccccc2)c1C,?,-38%,2.5µM*,?,i,7%
CC1(Cc2cc(Cl)ccc2C(F)(F)F)C(=O)Nc2cc(C(F)(F)F)ccc21 (centres undefined),nt,18µM*,nt,?,?,-19%
Cn1c(-c2c(N)n(CCc3ccccc3)c3nc4ccccc4nc23)nc2ccccc21,13µM*,-40%,?,-3%,nt,-15%
COCc1nnc(NC(=O)C2CC(=O)N(c3ccc(C)c(Cl)c3)C2)s1 (centres undefined),nt,-1%,nt,-1%,i,-7%
Cc1ccc(C)c(NC(=S)c2ccc3ccccc3n2)c1,5.6µM*,-13%,2µM*,?,i,65%
CCOC(=O)N1CCN(S(=O)(=O)c2ccc(C(=O)Nc3nnc(CSC)o3)cc2)CC1,?,10%,13µM*,8%,i,-8%
CCOC(=O)C(CC)Sc1ncnc2c1c(-c1ccccc1)cn2-c1ccc(OC)cc1 (centres undefined),nt,5%,nt,40%,i,0%
COc1cc(NC(=O)Cc2c(C(=O)O)c(C)cn2C)cc(OC)c1,nt,3%,nt,-5%,i,11%
COc1cccc(C(=O)Nc2nc3c(s2)CN(C)CC3)c1,13µM*,-13%,15%,-3%,i,16%
CC(C)(C)C(=O)Nc1ccc(C(=O)Nc2cccc(Oc3ccc(C(=O)O)c(C(=O)O)c3)c2)cc1,11µM*,13%,?,-1%,nt,nt
O=C(c1ccc2c(c1)N(Cc1ccccc1F)C(=O)c1ccccc1S2=O)N1CCC(Cc2ccccc2)CC1 (centres undefined),nt,-25%,nt,0%,i,-31%
Cc1cc(N)ncc1[N+](=O)[O-],nt,-16%,nt,17%,i,4%
Cc1oc2ncnc(N3CCCCC3)c2c1C(=O)NCC1CCN(Cc2ccccc2F)CC1,nt,-14%,nt,-8%,i,0%
Cc1scc(C(=O)N/N=C/c2ccc(OC(C)C)cc2)c1C,-23%,-15%,-14%,7%,i,38%
COc1ccc(N2CCN(S(=O)(=O)c3ccc(CC(C)C)cc3)CC2)cc1,nt,6%,nt,?,i,5%
Cc1ccc(OCCn2cc(C=O)c3ccccc32)cc1,-8%,-14%,?,11µM*,i,?
CCOC(=O)c1c(-c2ccc(C)o2)csc1NC(=O)CSc1nnc(C)s1,?,-11%,?,?,i,-3%
CCCOc1ccc(C(=O)C(CN2CCOCC2)c2ccccc2)cc1 (centres undefined),?,-92%,13µM*,16µM*,?,20µM*
O=C(CSc1nc(CCC2CCCC2)nc2ccccc12)NCc1ccc2c(c1)OCO2,?,-33%,16µM*,?,?,-18%
C=CCn1cc(/C=N\NC(=O)c2cc3c(ccc4ccccc43)o2)c2ccccc21,-22%,0%,5.6µM*,0%,i,-7%
COc1ccccc1C(=O)NCc1ccccn1,13%,-1%,8.9µM*,2%,?,nt
